Measurements published in PubChem BioAssay AID1851 (National Center for Advancing Translational Sciences (NCATS), 2009).
Where “and” joins values, the source holds several entries; their conditions need not be identical. Identical values can stand only once. Hit rate of the full screen: of about 16,000 compounds, about 4,000 (25%) were called active. About 26% were inconclusive and are not listed. Calls follow the shape of the dose curve; as a rule, active = well fitted curve in the direction sought with a large enough effect; inconclusive = small, poorly fitted or top-dose-only effect, or effect the other way; inactive = no such curve, though single readings can be large or run the other way. Only a sample is shown. The source holds several records for some structures; these can differ, active in one and inactive in another.

Each compound was assayed against Cytochrome P450 2C9 (Homo sapiens) (UniProt P11712) (assay: Cytochrome panel assay with activity outcomes). Settings: recombinant CYP, pro-luciferin dealkylation, luminescence, p450-cyp2c9; series mostly up to 57.1 µM; activity, negative = inhibition: at the top concentration.
% is scaled to controls: 0 for no effect and ±100 for the full control effect.

Chain of Cytochrome P450 2C9 (Homo sapiens) (P11712 whole entry, looked up): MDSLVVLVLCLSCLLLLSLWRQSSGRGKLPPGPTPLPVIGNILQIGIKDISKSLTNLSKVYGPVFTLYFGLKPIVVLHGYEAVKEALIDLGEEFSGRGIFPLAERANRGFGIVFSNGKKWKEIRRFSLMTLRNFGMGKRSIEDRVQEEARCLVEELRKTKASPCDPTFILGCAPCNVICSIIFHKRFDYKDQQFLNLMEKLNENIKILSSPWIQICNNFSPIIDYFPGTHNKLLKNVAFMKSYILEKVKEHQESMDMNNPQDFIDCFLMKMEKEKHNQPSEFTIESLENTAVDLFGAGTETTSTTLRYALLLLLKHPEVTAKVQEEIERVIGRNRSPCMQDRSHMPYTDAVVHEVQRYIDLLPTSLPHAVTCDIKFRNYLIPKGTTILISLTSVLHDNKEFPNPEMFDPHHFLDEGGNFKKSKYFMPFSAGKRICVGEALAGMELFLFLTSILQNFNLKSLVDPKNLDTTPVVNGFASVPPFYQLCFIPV

SMILES	AC50	activity, negative = inhibition
C[C@H](N=C(NC#N)Nc1ccncc1)C(C)(C)C		-23.6% (inactive)
COCCn1c(=O)c(-c2cc(F)cc(F)c2)nc2cnc(Oc3cccc(Cl)c3)nc21	3.98 µM (active)	
C[C@H](c1ccccc1)N1C(=O)[C@H]2[C@@H]3[C@H](O)[C@H](O)CC(=O)[C@H]3CC[C@H]2C1=O		20% [at 11.4 µM] (inactive)
CCn1c(=O)[nH]c2ccccc2c1=O		17.7% (inactive)
Cc1nc2cnc(Nc3ccccc3)nc2n(CCc2ccccc2)c1=O	inactive	
O=S(=O)(c1ccc(F)cc1)N1CC2CCCN2c2ccc(C(F)(F)F)cc21 (centres undefined)	10 µM (active)	
O=[N+]([O-])c1ccc(-c2cnc(SCc3ccccc3Cl)[nH]2)cc1	3.98 µM (active)	
O=C(c1ccco1)N(CCC(c1ccccc1)c1ccco1)Cc1ccco1 (centres undefined)	2.24 µM (active)	
c1c[nH]c(CN2CCOCC2)n1		-9.4% [at 11.4 µM] (inactive)
O=C1O[C@@H]([C@H](O)[C@H](O)[C@H](O)CO)[C@@H](O)[C@@H]1O		-8.59% [at 11.4 µM] (inactive)
Clc1cccc(Cl)c1NC1=NCCN1	inactive and 7.94 µM (active)	
Clc1ccc2[nH]cc(-c3nnnn3-c3ccccc3)c2c1	5.01 µM (active)	
c1ccc2c(CN3CCN(Cc4c[nH]c5ccccc45)CC3)c[nH]c2c1		-0.0395% [at 11.4 µM] (inactive)
CN[C@@H]1[C@H](O[C@H]2[C@@H](O[C@@H]3[C@@H](O)[C@@H](O)[C@@H](N=C(N)N)[C@@H](O)[C@@H]3N=C(N)N)O[C@@H](C)[C@]2(O)CO)O[C@H](CO)[C@@H](O)[C@@H]1O		4.16% [at 25.6 µM] (inactive)
FC(F)(F)c1ccc(N2CCOCC2)c(Nc2nc3ccccc3n3cnnc23)c1	15.8 µM (active)	
C[N+](C)(C)CCCSc1nc2ccccc2[nH]1		3.61% [at 11.4 µM] (inactive)
CN1CCN(c2ncncc2-c2cccnc2)CC1		-10.3% [at 2.29 µM] (inactive)
ClC(Cl)(Cl)C(N1CCN(c2ccccc2)CC1)N1CCN(c2ccccc2)CC1		18.4% [at 11.4 µM] (inactive)
COC(=O)N1CCC[C@@]2(CCN(C(=O)Nc3ccccc3)C2)C1		0.884% (inactive)
Cc1cc(C)c(S(C)(=O)=O)c(Oc2ccc(C(C)(C)C)cc2)n1	7.08 µM (active)	
Cc1noc(C)c1C(=O)N1CCC[C@@]2(CCN(C(=O)Nc3cccc(F)c3)C2)C1		-5.02% (inactive)
Cn1c(SCc2nc3ccccc3n2CCO)nc2ccccc21		-20.4% (inactive)
O=S(=O)(c1ccc(F)cc1)n1ccc(-c2cnc(-c3ccccc3)s2)n1	7.94 µM (active)	
Cc1nc2cnc(N(C)C)nc2n(C)c1=O		-11.2% (inactive)
CCC(CC)c1nnc(NC(=O)c2cccc(S(=O)(=O)N3CCc4ccccc43)c2)s1	1.58 µM (active)	
O=C1[C@H]2[C@H]3[C@H](O)[C@H](O)C/C(=N/OCc4ccccc4)[C@@H]3CC[C@@H]2C(=O)N1C[C@@H]1CCCO1		7.38% [at 11.4 µM] (inactive)
CCOc1cccc(CNCCNC(=O)c2nonc2N)c1		-17% (inactive)

SMILES	AC50	activity, negative = inhibition
CCO/C([O-])=N/c1c[n+](N2CCOCC2)no1	inactive	
c1ccc(CCc2cccnc2)nc1		-6.59% [at 11.4 µM] (inactive)
COCCNc1nc(-c2cccc(NS(C)(=O)=O)c2)nc2ccccc12		2.19% [at 2.29 µM] (inactive)
COc1cccc(-c2ccc3ncnc(N(C)C)c3c2)c1		-9.73% [at 2.29 µM] (inactive)
CO[C@@H]1COC(=O)CCC[C@@H](C)[C@H](OC)COC(=O)CCC[C@H]1C		-7% [at 11.4 µM] (inactive)
C[C@@H]1CN(CCCn2c3ccccc3c3ccccc32)C[C@H](C)N1	12.6 µM (active)	
COc1ccccc1-c1nc(NCCNC(C)=O)c2ccccc2n1		3.78% [at 2.29 µM] (inactive)
CN(C)Cc1ccccc1-c1ccc2ncnc(N(C)Cc3ccco3)c2c1		-5.32% [at 2.29 µM] (inactive)
CCN(CC)CCn1c(=S)[nH]c2cc3c(cc2c1=O)OCO3		-28.2% (inactive)
COCCn1c(=O)c(-c2cccc(C#N)c2)nc2cnc(N(C)C)nc21		-1.58% (inactive)
O=C(O)[C@@H]1Cc2c([nH]c3ccccc23)[C@@H](CCCCO)N1		-6.46% [at 11.4 µM] (inactive)
CC(C)(C)n1nnnc1C(c1cccnc1)N(Cc1ccccc1)Cc1ccco1 (centres undefined)	3.98 µM (active)	
Cc1cc(C)c(C(N)=O)c(SCC(=O)c2ccc(Cl)cc2)n1	12.6 µM (active)	
CCOc1cc(/C=N/NC(=O)CN2CCCCC2)ccc1OCc1ccccc1		-40.6% (inactive)
O=C(NCc1cccnc1)c1sc2cc(Cl)ccc2c1Cl	10 µM (active)	
Cc1ccc(OCc2ccc(C(=O)Nc3nccs3)o2)cc1C	10 µM (active)	
CS(=O)(=O)N1CCC2(CCN(c3ccncc3)CC2)CC1		-22.8% (inactive)
C[C@@H](C(=O)Nc1ccc2ccccc2c1)[C@H]1C[C@]1(C)[C@H](NS(=O)(=O)c1ccc2ccccc2c1)c1ccccc1		6.98% (inactive)
Cc1cc(NC(=O)CSc2nnc(-c3ccccc3)n2Cc2ccco2)no1	10 µM (active)	
Cn1c(N)nc2c(nc(OCc3ccccc3)n2[C@@H]2O[C@H](CO)[C@@H](O)[C@@H]2O)c1=O		1.04% [at 11.4 µM] (inactive)
COC(=O)CCCC(=O)O		-1.69% [at 11.4 µM] (inactive)
CN(C)c1ncc2nc(-c3ccccc3)c(=O)n(C)c2n1	10 µM (active)	
COc1cccc(/C=N/NC(=O)c2c(-c3ccccc3)noc2C)c1	3.55 µM (active)	
COC(=O)[C@@]1(Cc2ccc(F)cc2)[C@H]2c3cc(C(=O)N4CCCC4)n(CCc4c[nH]c5ccc(OC)cc45)c3C[C@H]2CN1C(=O)c1ccccc1	7.94 µM (active)	
COc1ccc(CNc2ccnc(-c3ccccc3Cl)n2)c(OC)c1		-11.5% [at 2.29 µM] (inactive)
c1ccc2cc(NCNc3ccc4ccccc4c3)ccc2c1	3.98 µM (active)	
N=c1nc(N)nc(N)n1-c1ccc(S(N)(=O)=O)cc1		-1.26% [at 11.4 µM] (inactive)
